Measurements: PubChem BioAssay AID602229 (The Scripps Research Institute Molecular Screening Center, 2012)
The campaign covered roughly 360,000 compounds. About 1,300 (0.36%) were called active. This is one part of a sample in which actives are shown more often than they occur. Unmarked numbers belong to inactive results.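 The calls were made as follows: active = inhibition above the mean of all tested compounds plus 3 SD (cut at about 70% in these data); inactive = the rest.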

molecular target: Photoreceptor-specific nuclear receptor (Homo sapiens) (UniProt Q9Y5X4); assay: NCOR release from NR2E3 in cells – cell-based, luminescence, CHO-S, Gal4-NCOR/VP16-NR2E3, primary screen (AID 602229); settings: CHO-S Gal4-NCOR/VP16-NR2E3 two-hybrid, luciferase; at 3.98 µM; stronger effect = higher value;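 also: 0% = DMSO with NR2E3 transfected cells and 100% = cells lacking NR2E3 construct; higher means lower luciferase signal from less NR2E3 corepressor binding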
Sequence (Q9Y5X4 whole entry, looked up, the tested form may be a part): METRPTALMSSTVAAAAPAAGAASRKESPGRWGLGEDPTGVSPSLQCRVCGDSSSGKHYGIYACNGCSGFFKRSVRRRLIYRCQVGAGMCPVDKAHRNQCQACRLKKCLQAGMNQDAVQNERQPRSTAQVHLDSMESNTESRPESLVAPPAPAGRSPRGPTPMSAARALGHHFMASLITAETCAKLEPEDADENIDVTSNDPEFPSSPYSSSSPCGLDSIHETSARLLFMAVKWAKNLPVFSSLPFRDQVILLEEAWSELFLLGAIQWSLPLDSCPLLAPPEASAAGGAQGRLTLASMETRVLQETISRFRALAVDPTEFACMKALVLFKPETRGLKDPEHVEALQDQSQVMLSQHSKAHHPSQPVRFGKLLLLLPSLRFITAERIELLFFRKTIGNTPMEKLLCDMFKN

SMILES | inhibition of corepressor binding
CCCCC(NS(=O)(=O)c1ccc(C)cc1)C(=O)Oc1ccc2c3c(c(=O)oc2c1)CCC3 (centres undefined) | -22.6%
Cc1ccc(NS(=O)(=O)c2ccc3c(c2)n(C)c(=O)c(=O)n3C)c(C)c1 | 10.7%
CCn1cc(C(=O)N[C@@H](C)C(=O)NCCO)c(=O)c2cc3c(cc21)OCO3 | -12.3%
O=C(Nn1cnnc1)c1cc(Cl)ccc1Cl | -4.56%
COc1cc(C2/C(=C(\O)c3ccc4c(c3)CC(C)O4)C(=O)C(=O)N2c2nnc(C)s2)cc(OC)c1OC (centres undefined) | -19.5%
Cc1nc2ccccc2c(C(=O)O)c1-c1ccccn1 | -21.4%
CC[C@H]1CN2CCc3cc(OC)c(OC)cc3[C@@H]2C[C@@H]1C[C@H]1NCCc2cc(OC)c(OC)cc21 | 104% (active)
COc1ccccc1CCCNC(=O)C1CCC(=O)N(CCN2CCOCC2)C1 (centres undefined) | -8.73%
COc1ccc2c(c1)c(=Cc1ccc(N(C)C)cc1)c1cc(-c3ccccc3)[n+](C)n12 | 82.2% (active)
COC(=O)c1scc(C)c1NC(=O)CSc1ccc(Cl)cc1 | 2.57%
CC(/C=C/c1ccco1)=N/NC(=O)C1COc2ccccc2O1 (centres undefined) | -22.3%
Cc1ccc(Cn2cc(CN3CC(N4CCN(C)CC4)CS3(=O)=O)nn2)cc1 (centres undefined) | 9.78%
O=C(CCn1c(=O)oc2ccccc21)Nc1ccon1 | -8.66%
Cc1ccc(O/C=C2\OC(=O)c3ccccc32)cc1 | -37.1%
COC(=O)c1ccc(NS(=O)(=O)c2cc3c4c(c2)C(C)C(=O)N4CCC3)cc1 (centres undefined) | -17.2%
CC(C)c1ccc(NC(=O)[C@@H](NC(=O)N2CC(=O)Nc3ccccc32)C(C)C)cc1 | -32.4%
CC1CC1C(=O)OCC(=O)c1c(N)n(C)c(=O)n(C)c1=O (centres undefined) | 4.9%
O=C(CCNC(=O)c1ccc(Cl)cc1)NC1CCCc2ccccc21 (centres undefined) | -14.3%
Cc1ccc(S(=O)(=O)N2CCCC(C(=O)N3CCN(C)CC3)C2)cc1 (centres undefined) | -11.8%
COc1ccccc1Oc1ccc(S(=O)(=O)Nc2cccnc2)cc1 | 96.3% (active)
CCOC(=O)C1CCCN(C(=O)c2cc(-c3cccs3)oc2C)CC1 (centres undefined) | -1.14%
CCCOc1ccc(CN(CCO)CCO)cc1C(=O)OC | 5.92%

SMILES | inhibition of corepressor binding
COc1ccccc1OCCNC(=O)CCNC(=O)c1ccccc1Cl | -15.5%
Cc1ccsc1C(=O)OCC(=O)c1cc(C)n(CC2CCCO2)c1C (centres undefined) | 89.5% (active)
O[C@@H]1C[C@H](c2ccccc2)N(Cc2cccs2)C[C@H]1n1cc(C2CC2)nn1 | 5.46%
COc1cccc(C(=O)Nc2c3c(nn2-c2cccc(C)c2C)CS(=O)(=O)C3)c1OC | -6.84%
COC(=O)C1C(=O)c2c([nH]c(C(=O)OCCSC)c2C)CC1C (centres undefined) | -86.8%
CCOC(=O)C1CCN(S(=O)(=O)c2c(C)noc2C)CC1 | -11.3%
c1ccc(C(=NNc2nc3ccccc3s2)c2ccccn2)cc1 | 89.7% (active)
Cc1nc(-c2ccc(F)cc2)c(CC(=O)N2CCN(S(=O)(=O)c3ccc(F)cc3)CC2)s1 | -1.49%
COc1ccc(C(=O)NC2CCCc3c2cnn3-c2cccc(C)c2C)c(OC)n1 (centres undefined) | 91.3% (active)
O=S(=O)(c1ccc(F)cc1)N1CCN=C1SCc1cccc(F)c1 | 3.65%
Cc1ccc(NC(=O)c2sccc2C)cc1[N+](=O)[O-] | -86.2%
CCOC(=O)N1CCN(C(=O)C2CCN(Cc3ccc(OC)cc3OC)CC2)CC1 | 9.52%
CCNC(=O)CCc1nc(-c2ccc(C(C)(C)C)cc2)no1 | 75.3% (active)
Cc1cc(C(=O)NC2CC(C)(C)Cc3c2cnn3-c2ccccc2)n[nH]1 (centres undefined) | -26.5%
Cc1ccc(S(=O)(=O)N2[C@@H](c3ccc(Br)cc3)C(C(=O)O)=C[C@H]2CC2CCCC2)cc1 | 77.4% (active)
Cc1ccc(S(=O)(=O)N2CCN(Cc3cccc(C)c3O)CC2)cc1 | 4.5%
CC1CCN(CCCn2c(SCC(=O)NC3CCCC3)nc3ccccc3c2=O)CC1 | -14.7%
Cc1nc(-c2ccc(F)cc2)c(CC(=O)Nc2cc(S(=O)(=O)N3CCCCC3)ccc2C)s1 | 82.8% (active)
Cc1cc(C)c(C)c(S(=O)(=O)Nc2cccnc2)c1C | -21.1%
CCN(CC)S(=O)(=O)c1ccc(N(C)Cc2ccc(C(F)(F)F)cc2)nc1 | 91.6% (active)
CN(CC(=O)NCCN1CCOCC1)S(=O)(=O)c1ccc(F)cc1 | -42.2%
C/C(=N/NC(=S)Nc1ccccc1)c1ccc2c(c1)OCO2 | -32%

SMILES | inhibition of corepressor binding
Cc1ccnc(NC(=O)C2CCN(S(=O)(=O)c3c(C)c(C)cc(C)c3C)CC2)c1 | 80.9% (active)
CCCc1nc2sc3c(c2c(=O)n1NC(=O)CCCl)CCCC3 | 2.18%
CCCOC(=O)c1[nH]c2c(c1C)C(=O)CC(c1cc(OC)c(OC)c(OC)c1)C2 (centres undefined) | 70.4% (active)
CCOc1ccc(S(=O)(=O)n2ccnc2)c2ccccc12 | 17.1%
CN(C)c1ccc(NC(=O)CSc2n[nH]c(-c3ccco3)n2)cc1 | -21.3%
COc1ccc(NS(=O)(=O)c2ccc(N3CCN(CCO)CC3)c([N+](=O)[O-])c2)cc1 | 17.4%
Cc1nc([N+](=O)[O-])c(NCCCO)n1Cc1ccccc1 | -10.6%
CCCn1c(C)cc(C(=O)COC(=O)c2c(C)nn(-c3ccccc3)c2C)c1C | 17.1%
COC(=O)c1ccccc1NC(=O)C1CCN(S(=O)(=O)c2cc(OC)ccc2OC)CC1 | -0.68%
CC1=C(C(=O)NC2CC(C)(C)Cc3c2cnn3-c2ccc(C)cc2)OCCO1 (centres undefined) | -12.3%
COc1ccc(NC(=O)C2=NNC(=O)CC2)cc1S(=O)(=O)N1CCCCC1 | -7.29%
COc1ccc(CCNC(=O)CC2SC(=Nc3cc(C)cc(C)c3)NC2=O)cc1OC (centres undefined) | -33.4%
N#CC1=C(N)Oc2[nH]c(=S)[nH]c(=O)c2C12C(=O)Nc1ccccc12 (centres undefined) | -7.36%
O=C(CN1CCN(C(=O)c2ccco2)CC1)Nc1ccc(Cl)c(C(F)(F)F)c1 | -9.37%
CCCc1cc(=O)[nH]c(SCc2ccc(C#N)cc2)n1 | -25.9%
CCOC(=O)c1cccc(NS(=O)(=O)c2c(C(=O)N3CCCCCC3)c(C)n(C)c2C)c1 | -3.88%
CCN1C(=O)/C(=C\N2CCOCC2)SC1=S | -3.91%
CC(C)(C)c1ccc(Oc2ccc(N)cc2)cc1 | 62.9%
Cc1cc(C)c(S(=O)(=O)c2cc(F)ccc2C)c(=O)[nH]1 | -8.41%
O=C(CCc1nnc(CCCCc2ccccc2)o1)NC(c1cccnc1)C(F)(F)F (centres undefined) | -10.3%
CCc1cccc(NC(=O)C2CCCN(S(=O)(=O)c3ccc4[nH]c(=O)ccc4c3)C2)c1 (centres undefined) | -18.2%
Fc1cccc(CSc2nnc3ccc(-c4ccncc4)nn23)c1 | 6.42%

SMILES | inhibition of corepressor binding
Cc1cc(C)nc(NC(=O)Nc2ccccc2C(F)(F)F)n1 | -48.1%
O=C1C=C(c2cccc(Cl)c2)C[C@@H](c2ccc(F)cc2)C1 | -24.8%
Cn1c(=O)oc2cc(S(=O)(=O)N3CCC(C(=O)Nc4ccc(OC(F)(F)F)cc4)CC3)ccc21 | -16.6%
O=C(Nc1cc(-c2ccccc2)nn1-c1ccccc1F)c1ccc([N+](=O)[O-])cc1 | 7.55%
CCNC(=O)c1c(O)c2cccc3c2n(c1=O)CC3 | -12.8%
CCCN(CC(=O)Nc1ccc(OC)c(OC)c1)CC(=O)Nc1ccc(F)c(F)c1F | -8.16%
O=C(NNS(=O)(=O)Cc1ccccc1)c1ccc([N+](=O)[O-])cc1 | 0.72%
Cc1oc2c(F)c(F)c(F)c(F)c2c1S(=O)(=O)Nc1cccc(C(F)(F)F)c1 | 110% (active)
NC(=S)c1ccc(C(N)=S)o1 | -5.1%
COc1cc(NS(=O)(=O)c2ccc3ccccc3c2)c2ncccc2c1 | 48%
O=C(Nc1cccc(Cl)c1)Nc1ccccc1NS(=O)(=O)c1cccs1 | -13.8%
COC(=O)c1cc(S(=O)(=O)NCC2CCN(Cc3ccc(Cl)cc3)CC2)cn1C | 16.9%
Cc1[nH]n(-c2cccc(Cl)c2)c(=O)c1-c1ccc(Cl)cc1 | 85% (active)
CN(Cc1cn(Cc2ccc(C(F)(F)F)cc2)nn1)C1CN(Cc2cn(Cc3ccc(C(F)(F)F)cc3)nn2)S(=O)(=O)C1 (centres undefined) | 86% (active)
CC(C)c1ccc(S(=O)(=O)N2CCN(C(C)C(=O)NC3CCCC3)CC2)cc1 (centres undefined) | -5.61%
OC[C@@H]1CN(Cc2ccc(F)cc2)C[C@H](n2cnc3c(NC4CCCC4)ncnc32)O1 | -45.5%
CCOC(=O)N1CCN(C(=O)C2CCCN(c3ncnc4c3sc3cccc(F)c34)C2)CC1 (centres undefined) | -2.23%
COc1cc(CCC(=O)Nc2ccncc2Cl)cc(OC)c1OC | -4.52%
Cc1c(C(=O)N(Cc2ccccc2)Cc2cccnc2)cnn1-c1ccc(F)cc1 | 0.5%
C=CCn1c(C)cc(C2=NNC(=NCC)SC2)c1C | 89.3% (active)
OC(c1ccc(F)cc1)c1ncc(-c2cccc(C(F)(F)F)c2)[nH]1 (centres undefined) | 30.1%
Cc1cc(C(=O)OCC(=O)Nc2ccccc2Cl)c(C)o1 | -11.3%

SMILES | inhibition of corepressor binding
COC(=O)c1sccc1NS(=O)(=O)c1ccc(F)cc1F | -9.53%
Cc1csc(NC(=O)CSc2ccc(-c3ccc(F)cc3)nn2)n1 | 11.9%
COc1cc(CC(=O)Nc2nc(-c3ccc(F)c(F)c3)cs2)cc(OC)c1OC | 103% (active)
COc1ccc(CCNC(=O)CSCc2ccc(Br)cc2)cc1OC | -15%
CCCCCCCCn1c2c(c(=N)c3c1CCC3)CCCC2 | 92% (active)
COc1ccc(S(=O)(=O)N2CCc3ccccc32)cc1C(=O)Nc1cc(S(C)(=O)=O)ccc1Cl | -23.6%
O=C(CN1CCSCC1)N/N=C/c1ccc(F)cc1F | -6.92%
OC[C@@H]1CN(Cc2cccs2)C[C@H](n2cnc3c(NC4CCCC4)ncnc32)O1 | -11.2%
Cc1nn(-c2ccccc2)c(=O)c2noc(C)c12 | -0.89%
O=S(=O)(Nc1ccc(Oc2ncccn2)c(Cl)c1)c1ccc(F)cc1 | -0.77%
O=C(CN1CCN(S(=O)(=O)c2ccc(Br)cc2)CC1)Nc1ccccc1C(=O)c1ccccc1 | 3.01%
O=C(NCc1ccc(F)cc1F)[C@@H]1CCCN1C(=O)[C@@H]1CCCN1C(=O)c1cccc(Cl)c1 | 4.78%
CCC(=O)N1CCN=C1SCc1ccc(F)cc1 | 3.93%
Cc1nc(CNS(=O)(=O)c2cc([N+](=O)[O-])ccc2C)cs1 | 6.54%
CC1CCCC(NC(=O)CN2CCN(Cc3ccc(Cl)cc3)C2=O)C1C (centres undefined) | 2.85%
COCC(=O)N1CCc2ccc(NC(=O)c3ccccc3Cl)cc2C1 | -6.67%
OCCCNc1nccc(-c2cc(Nc3cccc(Cl)c3)ncn2)n1 | 101% (active)
CCOC(=O)c1cnc2ccc(F)cc2c1Nc1ccc2c(c1)OCCO2 | -13.2%
COc1ccc(NC(=O)CC2SC(N3CCCCC3)=NC2=O)cc1OC (centres undefined) | 8.6%
Cc1ccc(S(=O)(=O)N2CCN(C(=O)COC(=O)CNC(=O)c3ccc(C(C)(C)C)cc3)CC2)c(C)c1 | 1.29%
CC(=O)N1CCCc2cc(S(=O)(=O)N3CCCC(C(=O)N4CCN(c5cccc(Cl)c5)CC4)C3)ccc21 (centres undefined) | 97.5% (active)
